# Results published in article PMC4081100, “A DNA-binding-site landscape and regulatory network analysis for NAC transcription factors in Arabidopsis thaliana”.
# Biological target: T1, GST-ANAC092(1-176) (Arabidopsis thaliana, UniProt Q9FKA0 1-176)
# T1 sequence: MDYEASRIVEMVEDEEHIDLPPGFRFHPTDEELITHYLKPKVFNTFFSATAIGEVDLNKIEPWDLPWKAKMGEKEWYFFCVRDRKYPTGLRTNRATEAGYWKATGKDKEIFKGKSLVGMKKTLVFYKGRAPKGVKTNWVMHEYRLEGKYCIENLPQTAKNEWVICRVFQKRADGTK
# Experiment: universal protein binding microarray (PBM); transcription factors of Arabidopsis thaliana; high values mean tight binding
# Settings: protein: recombinant; tags: GST; chain copies: 2; dsDNA, one strand shown
# Procedure, shortened: (§1)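 Protein amounts were determined by A280 or anti-GST western blot after glutathione–Sepharose 4B purification of GST-tagged proteins induced in cells, with zinc acetate included for zinc-finger proteins. Duplicate runs at 200 to 500 nM final were done on custom all-10-mer Agilent 4 × 180K arrays made double-stranded by primer extension. The normalised enrichment score (E-score) over gapped and ungapped 8-mers is the measure of binding.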
row,Sequence,binding signal
1,CCTTTCCC,0.088 E-score
2,AGGTTACC,0.0662 E-score
3,AGGTAACC,0.148 E-score
4,GGGAAACC,0.144 E-score
5,GGAGGAAA,0.124 E-score
6,AGGGTAAC,0.059 E-score
7,GAGGGAAA,0.11 E-score

# Biological target: GST-NTL6(1-168) (Arabidopsis thaliana, UniProt Q9SCK6 1-168)
# Sequence (Q9SCK6 1-168): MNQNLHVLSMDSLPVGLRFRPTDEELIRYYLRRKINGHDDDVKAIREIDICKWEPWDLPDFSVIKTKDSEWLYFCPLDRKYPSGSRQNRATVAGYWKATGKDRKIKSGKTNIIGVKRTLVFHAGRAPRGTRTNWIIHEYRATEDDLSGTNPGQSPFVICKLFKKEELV
# Experiment: as above
# Settings: protein: recombinant; tags: GST; chain copies: 2; dsDNA, one strand shown
# Procedure, shortened: as §1
row,Sequence,binding signal
1,CCTTTCCC,0.11 E-score
2,AGGTAACC,0.105 E-score
3,GGAGGAAA,0.146 E-score
4,AGGGTAAC,0.0788 E-score
5,GAGGGAAA,0.11 E-score
6,ATTCCCCC,0.146 E-score
7,AGGTTTCC,0.052 E-score

# Biological target: T2, GST-ANAC019 NAC domain (Arabidopsis thaliana, UniProt Q9C932 14-162)
# T2 sequence: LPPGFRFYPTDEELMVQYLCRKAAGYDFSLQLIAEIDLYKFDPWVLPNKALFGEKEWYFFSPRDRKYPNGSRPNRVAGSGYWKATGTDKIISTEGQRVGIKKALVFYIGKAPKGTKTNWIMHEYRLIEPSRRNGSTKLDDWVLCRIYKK
# Experiment: as above
# Settings: protein: recombinant; tags: GST; chain copies: 2; dsDNA, one strand shown
# Procedure, shortened: as §1
row,Sequence,binding signal
1,CCTTTCCC,0.0681 E-score
2,AGGTTACC,0.0729 E-score
3,GAGGGAAA,0.154 E-score
4,AGGTTTCC,0.0846 E-score

# Biological target: T3, GST-ANAC092(1-285) full length (Arabidopsis thaliana, UniProt Q9FKA0 1-285)
# T3 sequence: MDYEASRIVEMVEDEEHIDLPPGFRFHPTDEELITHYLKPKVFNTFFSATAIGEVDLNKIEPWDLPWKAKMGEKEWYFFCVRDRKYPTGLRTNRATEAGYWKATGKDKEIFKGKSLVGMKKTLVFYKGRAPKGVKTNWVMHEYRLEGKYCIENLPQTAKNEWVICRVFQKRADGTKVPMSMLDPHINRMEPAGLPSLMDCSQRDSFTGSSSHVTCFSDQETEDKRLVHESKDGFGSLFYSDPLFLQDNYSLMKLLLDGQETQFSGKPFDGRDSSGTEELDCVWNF
# Experiment: as above
# Settings: protein: recombinant; tags: GST; chain copies: 2; dsDNA, one strand shown
# Procedure, shortened: as §1
row,Sequence,binding signal
1,GTCGTTGA,0.0529 E-score
2,AGGTTACC,0.182 E-score
3,GGTCAATA,0.0505 E-score
4,AGGTAACC,0.137 E-score
5,ACGGTCAA,0.0716 E-score
6,AGGGTAAC,0.0751 E-score
7,ATTGACCG,0.0505 E-score
8,GTCAAGAC,0.0871 E-score
9,CTGGGTCA,0.0748 E-score
10,TGAGTCAA,0.0797 E-score

# Biological target: T4, GST-NAP(1-166) (Arabidopsis thaliana, UniProt O49255 1-166)
# T4 sequence: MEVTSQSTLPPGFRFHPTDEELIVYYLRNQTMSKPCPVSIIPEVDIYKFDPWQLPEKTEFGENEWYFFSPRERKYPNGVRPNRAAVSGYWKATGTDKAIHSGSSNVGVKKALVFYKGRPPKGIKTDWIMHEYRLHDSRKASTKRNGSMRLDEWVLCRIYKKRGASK
# Experiment: as above
# Settings: protein: recombinant; tags: GST; chain copies: 2; dsDNA, one strand shown
# Procedure, shortened: as §1
row,Sequence,binding signal
1,ACGACCAA,0.103 E-score
2,AGTCGTCG,0.119 E-score
3,CGGTCAAC,0.118 E-score
4,GGTCAATA,0.0842 E-score
5,CAATTGAC,0.054 E-score
6,AAGTCGTC,0.156 E-score
7,ATGGGTCA,0.0537 E-score
8,GACCGTCA,0.0503 E-score
9,GGGTTGAC,0.0845 E-score
10,GTCGTCAA,0.0529 E-score
11,GGTCTTCA,0.0664 E-score
12,GAGGGAAA,0.0766 E-score
13,ACATTGAC,0.0505 E-score
14,TACGGTCA,0.0976 E-score

# Biological target: T5, GST-NST2(1-184) (Arabidopsis thaliana, UniProt Q9M274 1-184)
# T5 sequence: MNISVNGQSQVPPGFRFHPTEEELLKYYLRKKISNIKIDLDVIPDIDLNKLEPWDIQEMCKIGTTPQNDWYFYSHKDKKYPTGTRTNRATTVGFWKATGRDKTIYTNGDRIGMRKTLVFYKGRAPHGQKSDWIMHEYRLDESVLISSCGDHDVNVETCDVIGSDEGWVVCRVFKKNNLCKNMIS
# Experiment: as above
# Settings: protein: recombinant; tags: GST; chain copies: 2; dsDNA, one strand shown
# Procedure, shortened: as §1
row,Sequence,binding signal
1,GTCGTTGA,0.0569 E-score
2,CGGTCAAA,0.0603 E-score
3,AGGTTTCC,0.0833 E-score
4,GGTCAACA,0.0705 E-score

# Biological target: T6, GST-NTL8 NAC domain (Arabidopsis thaliana, UniProt Q9XIN7 14-156)
# T6 sequence: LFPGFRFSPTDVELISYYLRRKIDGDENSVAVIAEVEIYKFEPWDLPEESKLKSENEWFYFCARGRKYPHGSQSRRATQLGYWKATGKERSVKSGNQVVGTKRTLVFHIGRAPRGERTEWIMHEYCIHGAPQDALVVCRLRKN
# Experiment: as above
# Settings: protein: recombinant; tags: GST; chain copies: 2; dsDNA, one strand shown
# Procedure, shortened: as §1
row,Sequence,binding signal
1,GGGGGGAA,0.453 E-score
